Assay [1] addresses Aryl hydrocarbon receptor (Homo sapiens) (UniProt P35869). The assay is described as follows: qHTS assay to identify small molecule that activate the aryl hydrocarbon receptor (AhR) signaling pathway (AID 743085).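 Also: HG2L7.5c1 human HepG2 liver cells with stably integrated DRE-driven firefly reporter; series mostly up to about 70 µM; nearly all actives have a fitted effect of over 15% in size.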 Put shortly: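 24 h compound exposure, 37C, HepG2-derived HG2L7.5c1 cells with DRE-responsive luciferase. Readouts: fluorescence viability, then luminescence at room temperature after 30 min.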
On the technique in general: qHTS replaces the single test concentration by a dilution series.

Assay [2] can be described thus: qHTS assay to identify small molecule that activate the aryl hydrocarbon receptor (AhR) signaling pathway - cell viability counter screen (AID 743086). Also: nearly all actives have a fitted effect of over 45% in size. Also: potency is read from the fitted curve at half-maximal effect. In outline: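 Cytotoxicity counter screen: CellTiter-Fluor signal (30 min, 37 C) in 4000 HepG2 cells/well carrying the DRE-luciferase reporter, following 24 h compound exposure at 37 C.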
Assay [3] has as its target Peroxisome proliferator-activated receptor gamma (Homo sapiens) (UniProt P37231). The assay is described as follows: qHTS assay to identify small molecule agonists of the peroxisome proliferator-activated receptor gamma (PPARg) signaling pathway (AID 743094; active = well fitted activation curve with a large enough effect in the signal ratio in the repeat runs, not every such curve was filed as active; the % refers to the signal ratio). Put shortly:
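GeneBLAzer PPARg UAS-bla HEK293H cells carrying a stably integrated beta-lactamase reporter were pre-incubated 5 h at 37C, then exposed to compounds in DMSO for 17 h at 37C; LiveBLAzer B/G FRET substrate was added for 1 h at room temperature and fluorescence read.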

Assay [4] has the same target. Put plainly: qHTS assay to identify small molecule antagonists of the peroxisome proliferator-activated receptor gamma (PPARg) signaling pathway (AID 743191; calls by dose curve; also: nearly all actives have a fitted effect of over 30% in size; also: potency is read from the fitted curve at half-maximal effect). In outline:
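Beta-lactamase reporter under UAS control in HEK293H PPARg-bla cells; compound treatment 17 h at 37C. Read-out: fluorescence intensity after 1 h room-temperature incubation with LiveBLAzer B/G FRET substrate.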

A short description of assay [5]: qHTS assay to identify small molecule antagonists of the peroxisome proliferator-activated receptor gamma (PPARg) signaling pathway - cell viability counter screen (AID 743194). Also: nearly all actives have a fitted effect of over 55% in size. Put shortly: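 Viability was measured as CellTiter-Glo luminescence in GeneBLAzer PPARg UAS-bla HEK293H cells. These cells had been exposed 17 h at 37 C to compounds together with rosiglitazone at 50 nM final, with the beta-lactamase readout taken in the same wells.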

A short description of assay [6]: qHTS assay for small molecule agonists of the antioxidant response element (ARE) signaling pathway (AID 743202; active = well fitted activation curve with a large enough effect in the signal ratio in the repeat runs, not every such curve was filed as active; the % refers to the signal ratio; also: potency is read from the fitted curve at half-maximal effect). Put shortly: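 Quantitative high-throughput format in HepG2 cells bearing an integrated ARE-beta-lactamase reporter. Compound exposure lasted 16 h at 37 C, and fluorescence was read 2 h after adding LiveBLAzer B/G substrate at room temperature.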
Assay [7] is described as follows: qHTS assay for small molecule agonists of the antioxidant response element (ARE) signaling pathway - cell viability counter screen (AID 743203; calls by dose curve; also: nearly all actives have a fitted effect of over 55% in size). In outline: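 CellSensor ARE-bla HepG2 cells, 2,000 per well, rested 5 hrs at 37C/5% CO2, then exposed to compound in DMSO for 16 hrs; viability read as CellTiter-Glo luminescence after 30 min at room temperature, in the reporter wells.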

A short description of assay [8]: qHTS assay for small molecule activators of the heat shock response signaling pathway - cell viability counter screen (AID 743209). Also: nearly all actives have a fitted effect of over 50% in size. In outline:
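CellSensor HSE-bla HeLa cells, plated overnight at 37 C/5% CO2, were exposed to compounds in DMSO for 5 h at 37 C. Viability was then read in the same wells by CellTiter-Glo luminescence after 30 min at room temperature.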

Assay [9] can be described thus: qHTS assay for small molecule activators of the heat shock response signaling pathway (AID 743210; active = well fitted activation curve with a large enough effect in the signal ratio in the repeat runs, with a control signal flat, not every such curve was filed as active; the % refers to the signal ratio;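 also: HeLa cells with beta-lactamase reporter driven by heat shock elements; series mostly up to about 63 µM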). Put shortly: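 HeLa HSE-bla cells, overnight plating; cpd in DMSO 5 h, 37 C; LiveBLAzer B/G FRET substrate 2.5 h RT; fluorescence intensity read.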
Assay [10] in a line: qHTS assay to identify small molecule agonists of the peroxisome proliferator-activated receptor delta (PPARd) signaling pathway - cell viability counter screen (AID 743211). Also: nearly all actives have a fitted effect of over 55% in size. Also: potency is read from the fitted curve at half-maximal effect. Put shortly:
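Luminescent ATP viability assay (CellTiter-Glo, 30 min RT) in UAS-bla HEK293H cells carrying the PPAR delta reporter construct, 3000 cells/well, after a 17 h compound treatment at 37 C.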

Assay [11] has as its target Peroxisome proliferator-activated receptor delta (Homo sapiens) (UniProt Q03181). The assay is described as follows: qHTS assay to identify small molecule agonists of the peroxisome proliferator-activated receptor delta (PPARd) signaling pathway (AID 743212; calls by dose curve). Put shortly: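 HEK293H PPARd-bla cells; 5 h preincubation 37 C/5% CO2; compound (DMSO) 37 C; LiveBLAzer B/G FRET substrate 2 h RT; fluorescence intensity.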

Assay [12] in a line: qHTS assay to identify small molecule antagonists of the peroxisome proliferator-activated receptor delta (PPARd) signaling pathway - cell viability counter screen (AID 743213). Also: nearly all actives have a fitted effect of over 50% in size. Put shortly: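 Same-well viability: cells pre-incubated 5 h, dosed with compound plus 300 nM L165041, kept 17 h at 37 C, FRET substrate 2 h RT, then CellTiter-Glo 30 min RT and luminescence.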
Assay [13] is described as follows: qHTS assay to identify small molecule agonists of the farnesoid-X-receptor (FXR) signaling pathway - cell viability counter screen (AID 743218). Also: nearly all actives have a fitted effect of over 45% in size. In outline: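 FXR-UAS-bla HEK 293T cells, plated 5 h at 37 C, were exposed to compounds for 16 h at 37 C. CellTiter-Glo was then added to the same wells as the bla readout; luminescence read after 30 min at room temperature.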

A short description of assay [14]: qHTS assay to identify small molecule antagonists of the farnesoid-X-receptor (FXR) signaling pathway - cell viability counter screen (AID 743221; active = well fitted cell-killing curve with a large enough effect in the repeat runs, not every such curve was filed as active; also: nearly all actives have a fitted effect of over 50% in size). In outline:
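In GeneBLAzer FXR-UAS-bla HEK 293T cells stimulated with 50 uM chenodeoxycholic acid (final), compounds acted for 16 h at 37 C. Viability was assessed afterwards by CellTiter-Glo luminescence.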

The target of assay [15] is Vitamin D3 receptor (Homo sapiens) (UniProt P11473). The assay is described as follows: qHTS assay to identify small molecule agonists of the vitamin D receptor (VDR) signaling pathway (AID 743222; calls by dose curve). In outline: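 VDR-bla cells were plated 4 h at 37C/5% CO2, then exposed to compounds in DMSO for 16 h. After LiveBLAzer B/G FRET substrate addition and 2 h at room temperature, beta-lactamase reporter fluorescence was read.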
Sequence of Vitamin D3 receptor (Homo sapiens) (P11473 whole entry, looked up): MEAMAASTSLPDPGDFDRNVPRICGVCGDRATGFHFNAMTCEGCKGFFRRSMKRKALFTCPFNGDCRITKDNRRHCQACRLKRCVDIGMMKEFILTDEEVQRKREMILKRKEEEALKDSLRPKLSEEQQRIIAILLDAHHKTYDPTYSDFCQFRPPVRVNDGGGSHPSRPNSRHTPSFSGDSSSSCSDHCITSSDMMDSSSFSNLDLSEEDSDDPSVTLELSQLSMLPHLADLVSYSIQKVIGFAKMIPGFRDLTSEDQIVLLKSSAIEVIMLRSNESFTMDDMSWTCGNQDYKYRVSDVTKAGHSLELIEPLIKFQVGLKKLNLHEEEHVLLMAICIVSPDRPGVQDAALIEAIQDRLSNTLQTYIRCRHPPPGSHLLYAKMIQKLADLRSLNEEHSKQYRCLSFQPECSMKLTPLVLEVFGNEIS

The target is the same in assay [16]. Put plainly: qHTS assay to identify small molecule antagonists of the vitamin D receptor (VDR) signaling pathway (AID 743223; active = well fitted inhibition curve with a large enough effect in the signal ratio in the repeat runs, not every such curve was filed as active; the % refers to the signal ratio). Put shortly: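 Agonist 1alpha,25-dihydroxyvitamin D3 (3 nM in well) was added with each compound to VDR-bla cells preincubated 4 h. Cells stood 16 h at 37C, then FRET substrate 2 h at room temperature; fluorescence intensity recorded.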

Assay [17] in a line: qHTS assay to identify small molecule agonists of the vitamin D receptor (VDR) signaling pathway - cell viability counter screen (AID 743224). Also: nearly all actives have a fitted effect of over 50% in size. Also: potency is read from the fitted curve at half-maximal effect. Put shortly: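 VDR-bla cells were preincubated 4 h at 37C/5% CO2, then exposed to compounds for 16 h. After the 2 h room-temperature bla FRET read, CellTiter-Glo was added to the same wells and luminescence read after 30 min.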
The nature of assay [18]: qHTS assay to identify small molecule antagonists of the vitamin D receptor (VDR) signaling pathway - cell viability counter screen (AID 743225). Also: nearly all actives have a fitted effect of over 50% in size. Also: potency is read from the fitted curve at half-maximal effect. In outline:
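Luminescent cell viability (CellTiter-Glo) in VDR-bla HEK 293T cells after 16 h compound exposure at 37C in the presence of 3 nM final 1-alpha,25-dihydroxy vitamin D3.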

The target of assay [19] is Bile acid receptor (Homo sapiens) (UniProt Q96RI1). Put plainly: qHTS assay to identify small molecule antagonists of the farnesoid-X-receptor (FXR) signaling pathway (AID 743217; active = well fitted inhibition curve with a large enough effect in the signal ratio in the repeat runs, not every such curve was filed as active; the % refers to the signal ratio). In outline: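 FXR-UAS-bla HEK 293T cells pre-incubated 5 h at 37 °C, then exposed to compounds with chenodeoxycholic acid (50 uM final) for 16 h at 37 °C. Beta-lactamase reporter read by LiveBLAzer B/G FRET substrate fluorescence after 2 h at room temperature.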
Sequence of Bile acid receptor (Homo sapiens) (Q96RI1 whole entry, looked up): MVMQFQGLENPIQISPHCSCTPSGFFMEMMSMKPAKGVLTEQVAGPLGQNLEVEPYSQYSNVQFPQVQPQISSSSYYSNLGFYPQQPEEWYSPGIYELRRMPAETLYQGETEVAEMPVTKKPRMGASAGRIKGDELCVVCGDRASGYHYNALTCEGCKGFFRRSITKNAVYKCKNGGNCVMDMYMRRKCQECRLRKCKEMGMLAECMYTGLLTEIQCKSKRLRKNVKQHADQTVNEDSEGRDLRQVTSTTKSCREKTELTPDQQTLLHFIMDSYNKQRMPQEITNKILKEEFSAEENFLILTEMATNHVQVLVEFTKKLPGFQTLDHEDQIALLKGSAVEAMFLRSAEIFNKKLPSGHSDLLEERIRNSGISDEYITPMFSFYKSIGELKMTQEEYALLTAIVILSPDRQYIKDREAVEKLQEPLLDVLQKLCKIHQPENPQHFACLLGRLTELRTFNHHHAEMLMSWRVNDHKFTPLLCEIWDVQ

The target is the same in assay [20]. The assay is described as follows: qHTS assay to identify small molecule agonists of the farnesoid-X-receptor (FXR) signaling pathway (AID 743220; active = well fitted activation curve with a large enough effect in the signal ratio in the repeat runs, not every such curve was filed as active; the % refers to the signal ratio). Put shortly: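 Beta-lactamase reporter under UAS control in GeneBLAzer FXR HEK 293T cells (5000/well) measured with LiveBLAzer FRET substrate after 2 h at room temperature. Compound exposure lasted 16 h at 37C.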

Consider seven compounds from PubChem BioAssay (Tox21).

Where “and” joins values, the source holds several entries; their conditions need not be identical. Identical values can stand only once. Records with an inconclusive call do not appear. A structure can be active in one record and inactive in another. Calls of active or inactive are those of the source. Unless noted, calls follow the shape of the dose curve; as a rule, active = well fitted curve in the direction sought with a large enough effect in the repeat runs; inconclusive = weak or mixed curves; inactive = no such curve, though single readings can be large; an effect the other way counts as inactive or inconclusive.

Sequence of Aryl hydrocarbon receptor (Homo sapiens) (P35869 whole entry, looked up): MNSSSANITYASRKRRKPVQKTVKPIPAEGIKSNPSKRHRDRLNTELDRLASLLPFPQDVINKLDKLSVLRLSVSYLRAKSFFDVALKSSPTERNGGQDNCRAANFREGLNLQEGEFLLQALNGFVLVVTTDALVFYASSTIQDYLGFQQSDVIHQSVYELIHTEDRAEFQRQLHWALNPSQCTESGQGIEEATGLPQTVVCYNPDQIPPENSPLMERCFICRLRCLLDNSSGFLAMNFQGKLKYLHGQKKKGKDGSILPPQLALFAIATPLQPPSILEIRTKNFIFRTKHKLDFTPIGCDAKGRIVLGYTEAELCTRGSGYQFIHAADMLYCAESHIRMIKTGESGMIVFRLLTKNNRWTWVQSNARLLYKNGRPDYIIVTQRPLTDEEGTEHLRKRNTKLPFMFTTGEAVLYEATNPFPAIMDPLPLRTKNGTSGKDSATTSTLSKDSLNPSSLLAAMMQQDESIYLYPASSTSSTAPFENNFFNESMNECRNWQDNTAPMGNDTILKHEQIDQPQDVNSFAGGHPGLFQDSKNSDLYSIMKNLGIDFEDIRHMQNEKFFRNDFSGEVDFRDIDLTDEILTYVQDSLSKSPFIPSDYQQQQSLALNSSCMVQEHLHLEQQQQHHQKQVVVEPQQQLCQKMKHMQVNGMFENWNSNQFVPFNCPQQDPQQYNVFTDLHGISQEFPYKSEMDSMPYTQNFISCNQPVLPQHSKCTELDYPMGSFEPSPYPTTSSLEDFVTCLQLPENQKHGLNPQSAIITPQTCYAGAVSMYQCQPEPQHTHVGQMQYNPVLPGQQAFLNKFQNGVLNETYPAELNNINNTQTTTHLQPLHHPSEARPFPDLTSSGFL
Sequence of Peroxisome proliferator-activated receptor gamma (Homo sapiens) (P37231 whole entry, looked up): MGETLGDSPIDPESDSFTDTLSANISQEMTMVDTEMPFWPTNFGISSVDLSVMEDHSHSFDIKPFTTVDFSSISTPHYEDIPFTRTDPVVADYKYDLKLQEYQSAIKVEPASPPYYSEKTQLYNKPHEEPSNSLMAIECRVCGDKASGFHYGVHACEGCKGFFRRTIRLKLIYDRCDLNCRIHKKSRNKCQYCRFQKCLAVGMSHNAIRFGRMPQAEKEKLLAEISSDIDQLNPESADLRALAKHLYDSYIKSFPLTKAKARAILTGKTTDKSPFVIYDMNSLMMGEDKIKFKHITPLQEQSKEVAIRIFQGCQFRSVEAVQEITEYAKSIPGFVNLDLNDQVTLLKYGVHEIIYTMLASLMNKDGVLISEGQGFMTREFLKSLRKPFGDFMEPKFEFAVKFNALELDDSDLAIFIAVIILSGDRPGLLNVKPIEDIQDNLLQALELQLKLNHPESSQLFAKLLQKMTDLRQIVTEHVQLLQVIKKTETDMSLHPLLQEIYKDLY
Sequence of Peroxisome proliferator-activated receptor delta (Homo sapiens) (Q03181 whole entry, looked up): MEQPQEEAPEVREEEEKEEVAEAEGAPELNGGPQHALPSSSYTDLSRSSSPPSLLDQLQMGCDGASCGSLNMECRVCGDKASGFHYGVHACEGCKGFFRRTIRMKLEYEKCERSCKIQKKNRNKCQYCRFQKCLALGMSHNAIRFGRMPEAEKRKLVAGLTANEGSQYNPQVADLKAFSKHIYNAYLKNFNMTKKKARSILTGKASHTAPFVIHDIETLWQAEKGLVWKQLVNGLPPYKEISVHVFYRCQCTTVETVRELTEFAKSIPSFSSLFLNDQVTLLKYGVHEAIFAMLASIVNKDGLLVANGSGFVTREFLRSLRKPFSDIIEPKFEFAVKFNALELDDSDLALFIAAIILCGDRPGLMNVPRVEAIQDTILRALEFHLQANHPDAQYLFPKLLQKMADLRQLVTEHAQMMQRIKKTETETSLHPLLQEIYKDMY

`Cc1cccc(C)c1`: the Potency entry in assay [1], in [2], in assay [3], in assay [4], in [5] and in assay [6] was “inactive” throughout. For the same compound, the Potency result in assay [7], in assay [8], in assay [10], in assay [11], in [12] and in assay [13] was “inactive” each time. In addition, the Potency result in assay [14], in [15], in assay [16], in [17] and in assay [18] was “inactive” each time. Also, in [9], the result was inactive.
As to `NS(=O)(=O)c1cc2c(cc1Cl)NCNS2(=O)=O`, the Potency result in assay [1], in assay [2], in assay [3], in assay [4], in assay [5] and in assay [6] was “inactive” each time. The Potency result in [7], in assay [8], in assay [10], in assay [12], in assay [19] and in assay [14] was “inactive” throughout. Further, the Potency entry in [15], in assay [16], in assay [17] and in assay [18] was “inactive” throughout. In addition, the call in assay [9] and in assay [20] was inactive.
As for `CCCCCCc1ccc(O)cc1O`, the Potency result in [1], in assay [2], in [3], in assay [5], in [7] and in [8] was “inactive” in each case. Further, the Potency entry in assay [12], in assay [14], in assay [15] and in assay [16] was “inactive” each time. Also, the Potency in assay [4] was 11.9 µM (active); in assay [6], 24.4 µM (active) and 26.6 µM (active); in [10], 43.8 µM (active) and inactive; in [17] it was 38.9 µM (active) and inactive; in [18], 49 µM (active). The compound was classed as inactive in assay [9].
With `O=c1[nH]cc(F)c(=O)[nH]1`, the Potency result in assay [1], in assay [2], in assay [3], in assay [4], in [5] and in [6] was “inactive” throughout. Moreover, the Potency entry in assay [7], in [8], in assay [10], in assay [11], in assay [12] and in [19] was “inactive” throughout. The Potency entry in assay [13], in assay [14], in assay [15], in assay [16], in [17] and in [18] was “inactive” each time. The compound was classed as inactive in assay [9] and in assay [20].
`O=S1(=O)OC(c2ccc(O)cc2)(c2ccc(O)cc2)c2ccccc21`: the Potency result in assay [1], in assay [3], in assay [4], in [5], in assay [6] and in [7] was “inactive” in each case. The Potency entry in assay [8], in assay [10], in assay [11], in assay [12], in assay [13] and in [14] was “inactive” throughout. Also, the Potency result in assay [15], in assay [16], in assay [17] and in [18] was “inactive” each time. Further, the Potency in assay [2] was 24.3 µM (active). The outcome in assay [9] was inactive.
As to `CCCCOC(=O)c1ccc(O)cc1`, the Potency result in assay [1], in assay [2], in [3], in assay [5], in assay [6] and in assay [7] was “inactive” each time. Further, the Potency entry in assay [8], in assay [10], in [11], in [12], in [19] and in assay [13] was “inactive” each time. The Potency result in assay [14], in [15], in assay [16], in assay [17] and in assay [18] was “inactive” throughout. The call in assay [9] and in [20] was inactive.
For the compound `O=C(O)CC(O)C(=O)O` (stereo unspecified), the Potency entry in assay [1], in assay [2], in assay [3], in assay [4], in [5] and in [6] was “inactive” each time. For the same compound, the Potency entry in [7], in assay [8], in assay [10], in assay [12], in [13] and in assay [14] was “inactive” in each case. The Potency result in [15], in assay [16], in assay [17] and in assay [18] was “inactive” in each case. For the same compound, in assay [9], the compound was called inactive.
